This passage reports binding signal results from PMC7862700, “An all-to-all approach to the identification of sequence-specific readers for epigenetic DNA modifications on cytosine”.

Test in all cases: DAPPL (digital affinity profiling via proximity ligation, sequencing); 10 mM Tris-HCl pH 7.5, 50 mM NaCl, 1 mM DTT, 4% glycerol, room temperature, 30 min; GST-TFs on glutathione beads, 16-mer random dsDNA library, 0.1% formaldehyde crosslink after washing; high values mean tight binding
For experiment [1], the target named is T1, FLI1 (Homo sapiens, UniProt Q01543 1-452).
T1 sequence: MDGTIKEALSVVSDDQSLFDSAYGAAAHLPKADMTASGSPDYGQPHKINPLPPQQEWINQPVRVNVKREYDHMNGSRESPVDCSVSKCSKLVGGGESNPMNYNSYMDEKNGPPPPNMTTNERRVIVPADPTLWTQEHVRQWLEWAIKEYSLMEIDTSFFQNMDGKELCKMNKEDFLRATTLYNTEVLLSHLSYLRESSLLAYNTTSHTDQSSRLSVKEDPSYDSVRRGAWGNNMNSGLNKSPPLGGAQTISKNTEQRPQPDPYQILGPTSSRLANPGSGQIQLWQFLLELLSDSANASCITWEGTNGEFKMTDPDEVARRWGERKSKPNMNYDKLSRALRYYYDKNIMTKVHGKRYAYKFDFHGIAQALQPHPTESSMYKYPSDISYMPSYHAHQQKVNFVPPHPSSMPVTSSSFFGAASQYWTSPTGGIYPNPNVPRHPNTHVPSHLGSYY
The conditions noted are these: protein: recombinant; tags: N-terminal GST; dsDNA, one strand shown. In a few lines:
(§1)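 Pools of DNA-barcoded human transcription factors, expressed in yeast as GST fusions on glutathione beads and combined with a tag-only sample, were incubated with 200 nmole of a 16-mer random double-stranded DNA library. Incubation took 30 min at room temperature in Tris/NaCl/DTT/glycerol buffer and was followed by washing, 0.1% formaldehyde crosslinking, proximity ligation (BsaI/T4 ligase, 1 h, 37 °C), PCR amplification and sequencing on an Illumina NextSeq500. Binding signal is the ratio of a hexamer's read frequency for a factor to its frequency for the tag-only sample.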

In experiment [2] the target is T2, ELK1 (Homo sapiens, UniProt P19419 1-428).
T2 sequence: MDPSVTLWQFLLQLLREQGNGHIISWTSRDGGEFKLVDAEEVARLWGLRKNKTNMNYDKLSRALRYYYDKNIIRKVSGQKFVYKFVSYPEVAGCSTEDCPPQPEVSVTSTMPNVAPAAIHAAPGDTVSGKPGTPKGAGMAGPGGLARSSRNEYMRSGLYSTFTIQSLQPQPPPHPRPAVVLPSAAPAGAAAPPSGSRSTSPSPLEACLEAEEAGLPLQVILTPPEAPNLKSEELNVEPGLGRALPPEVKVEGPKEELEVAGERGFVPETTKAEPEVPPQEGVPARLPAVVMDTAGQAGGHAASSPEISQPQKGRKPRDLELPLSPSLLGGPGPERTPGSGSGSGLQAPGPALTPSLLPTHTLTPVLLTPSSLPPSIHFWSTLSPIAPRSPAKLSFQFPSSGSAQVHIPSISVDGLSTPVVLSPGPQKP
Particulars: protein: recombinant; tags: N-terminal GST; dsDNA, one strand shown. An outline of the steps:
as §1

The target in experiment [3] is T3, GABPA (Homo sapiens, UniProt Q06546 1-454).
T3 sequence: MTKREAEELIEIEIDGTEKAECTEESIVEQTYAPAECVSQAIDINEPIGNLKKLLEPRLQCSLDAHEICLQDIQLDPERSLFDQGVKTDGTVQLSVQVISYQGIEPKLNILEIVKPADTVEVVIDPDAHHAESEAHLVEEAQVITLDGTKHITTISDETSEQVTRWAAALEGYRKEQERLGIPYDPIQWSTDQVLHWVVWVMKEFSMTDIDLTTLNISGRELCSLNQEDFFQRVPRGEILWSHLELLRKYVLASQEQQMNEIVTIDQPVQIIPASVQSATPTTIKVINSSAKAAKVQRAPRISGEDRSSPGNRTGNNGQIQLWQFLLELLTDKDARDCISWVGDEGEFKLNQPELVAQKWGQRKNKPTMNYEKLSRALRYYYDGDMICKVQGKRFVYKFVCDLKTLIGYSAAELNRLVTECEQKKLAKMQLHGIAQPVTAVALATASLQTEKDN
The conditions noted are these: protein: recombinant; tags: N-terminal GST; dsDNA, one strand shown. An outline of the steps:
as §1

For experiment [4], the target named is T4, ERG (Homo sapiens, UniProt P11308 1-479).
T4 sequence: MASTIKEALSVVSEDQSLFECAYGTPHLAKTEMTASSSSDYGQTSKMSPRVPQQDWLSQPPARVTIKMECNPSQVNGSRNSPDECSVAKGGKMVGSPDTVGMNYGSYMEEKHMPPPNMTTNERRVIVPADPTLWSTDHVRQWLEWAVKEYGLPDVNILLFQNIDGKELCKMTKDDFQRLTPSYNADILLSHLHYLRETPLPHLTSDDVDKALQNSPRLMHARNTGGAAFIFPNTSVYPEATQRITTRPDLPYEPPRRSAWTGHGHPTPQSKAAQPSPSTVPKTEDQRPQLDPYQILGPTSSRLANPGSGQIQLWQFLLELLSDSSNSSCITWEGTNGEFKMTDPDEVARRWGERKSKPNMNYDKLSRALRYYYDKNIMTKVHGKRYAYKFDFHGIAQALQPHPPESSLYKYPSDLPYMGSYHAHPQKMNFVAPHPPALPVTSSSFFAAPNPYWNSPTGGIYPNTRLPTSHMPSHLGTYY
Particulars: protein: recombinant; tags: N-terminal GST; dsDNA, one strand shown. In a few lines: as §1

In experiment [5] the target is ELF1 (Homo sapiens, UniProt P32519 1-619). Particulars: protein: recombinant; tags: N-terminal GST; dsDNA, one strand shown. An outline of the steps:
as §1

Experiment [6] concerns the target SPI1 (Homo sapiens, UniProt P17947 1-270). Particulars: protein: recombinant; tags: N-terminal GST; dsDNA, one strand shown. In a few lines:
as §1

In experiment [7] the target is SPIB (Homo sapiens, UniProt Q01892 1-262). The conditions noted are these: protein: recombinant; tags: N-terminal GST; dsDNA, one strand shown. In a few lines:
as §1

Experiment [8] concerns the target T5, ELK3 (Homo sapiens, UniProt P41970 1-407).
T5 sequence: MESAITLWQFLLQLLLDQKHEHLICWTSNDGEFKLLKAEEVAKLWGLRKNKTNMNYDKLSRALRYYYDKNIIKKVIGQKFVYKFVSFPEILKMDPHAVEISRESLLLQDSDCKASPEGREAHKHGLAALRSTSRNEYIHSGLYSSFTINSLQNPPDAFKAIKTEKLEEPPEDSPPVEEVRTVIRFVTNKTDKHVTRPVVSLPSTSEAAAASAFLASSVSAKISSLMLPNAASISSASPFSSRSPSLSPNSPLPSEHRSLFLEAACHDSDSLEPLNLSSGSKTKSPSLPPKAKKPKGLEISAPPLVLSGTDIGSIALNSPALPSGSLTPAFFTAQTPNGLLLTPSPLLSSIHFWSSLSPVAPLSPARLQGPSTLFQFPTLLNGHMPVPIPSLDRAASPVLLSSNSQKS
The conditions noted are these: protein: recombinant; tags: N-terminal GST; dsDNA, one strand shown. In a few lines:
as §1

Experiment [9] concerns the target ETV5 (Homo sapiens, UniProt P41161 1-510). The conditions noted are these: protein: recombinant; tags: N-terminal GST; dsDNA, one strand shown. An outline of the steps:
as §1

Experiment [10] addresses HSF1 (Homo sapiens, UniProt Q00613 1-529). Particulars: protein: recombinant; tags: N-terminal GST; chain copies: 3; dsDNA, one strand shown. An outline of the steps: as §1
Experiment [11] addresses T6, SPIC (Homo sapiens, UniProt Q8N5J4 1-248).
T6 sequence: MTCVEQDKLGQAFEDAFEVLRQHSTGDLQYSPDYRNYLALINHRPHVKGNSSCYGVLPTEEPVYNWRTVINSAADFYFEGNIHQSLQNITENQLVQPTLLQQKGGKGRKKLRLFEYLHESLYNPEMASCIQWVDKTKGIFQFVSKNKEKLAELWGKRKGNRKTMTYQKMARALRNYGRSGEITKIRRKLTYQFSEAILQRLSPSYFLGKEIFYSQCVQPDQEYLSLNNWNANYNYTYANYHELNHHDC
Particulars: protein: recombinant; tags: N-terminal GST; dsDNA, one strand shown. In a few lines:
as §1

Experiment [12] has as its target ELF4 (Homo sapiens, UniProt Q99607 1-663). The conditions noted are these: protein: recombinant; tags: N-terminal GST; dsDNA, one strand shown. In a few lines:
as §1

The target of experiment [13] is T7, ELK4 (Homo sapiens, UniProt P28324-2 1-405).
T7 sequence: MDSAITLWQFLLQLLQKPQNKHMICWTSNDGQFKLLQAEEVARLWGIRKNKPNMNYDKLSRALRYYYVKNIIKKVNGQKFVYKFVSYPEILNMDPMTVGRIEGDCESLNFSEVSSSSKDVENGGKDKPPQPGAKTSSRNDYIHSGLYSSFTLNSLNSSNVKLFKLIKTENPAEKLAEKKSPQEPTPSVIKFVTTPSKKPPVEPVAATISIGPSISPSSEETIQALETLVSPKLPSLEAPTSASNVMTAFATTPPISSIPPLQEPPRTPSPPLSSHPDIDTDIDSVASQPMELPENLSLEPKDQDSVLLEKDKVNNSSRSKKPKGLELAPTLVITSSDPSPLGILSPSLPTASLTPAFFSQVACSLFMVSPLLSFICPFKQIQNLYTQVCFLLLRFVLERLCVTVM
Particulars: protein: recombinant; tags: N-terminal GST; dsDNA, one strand shown. An outline of the steps: as §1

Experiment [14] has as its target T8, ETV2 (Homo sapiens, UniProt O00321 1-342).
T8 sequence: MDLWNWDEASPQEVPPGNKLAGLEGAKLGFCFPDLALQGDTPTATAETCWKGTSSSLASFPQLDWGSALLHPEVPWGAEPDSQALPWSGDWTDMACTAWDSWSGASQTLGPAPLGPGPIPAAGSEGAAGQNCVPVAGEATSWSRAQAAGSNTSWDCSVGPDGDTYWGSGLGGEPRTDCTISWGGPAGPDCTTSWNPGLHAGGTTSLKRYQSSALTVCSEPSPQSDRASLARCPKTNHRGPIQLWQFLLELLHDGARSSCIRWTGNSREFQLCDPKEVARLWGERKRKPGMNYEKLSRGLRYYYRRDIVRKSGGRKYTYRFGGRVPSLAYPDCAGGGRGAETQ
Particulars: protein: recombinant; tags: N-terminal GST; dsDNA, one strand shown. In a few lines:
as §1

Experiment [15] concerns the target T9, ELF3 (Homo sapiens, UniProt P78545 1-371).
T9 sequence: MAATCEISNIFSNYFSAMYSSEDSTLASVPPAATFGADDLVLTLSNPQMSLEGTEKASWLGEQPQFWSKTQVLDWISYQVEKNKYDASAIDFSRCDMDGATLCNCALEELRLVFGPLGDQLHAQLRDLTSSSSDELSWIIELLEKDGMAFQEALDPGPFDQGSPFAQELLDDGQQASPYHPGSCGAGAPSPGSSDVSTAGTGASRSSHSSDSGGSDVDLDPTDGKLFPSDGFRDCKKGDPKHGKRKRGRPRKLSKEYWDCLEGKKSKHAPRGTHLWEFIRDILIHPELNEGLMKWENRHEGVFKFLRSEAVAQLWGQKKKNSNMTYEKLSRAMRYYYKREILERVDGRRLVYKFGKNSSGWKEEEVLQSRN
The conditions noted are these: protein: recombinant; tags: N-terminal GST; dsDNA, one strand shown. An outline of the steps: as §1

The target in experiment [16] is CRX (Homo sapiens, UniProt O43186 1-299). The conditions noted are these: protein: recombinant; tags: N-terminal GST; dsDNA, one strand shown. An outline of the steps: as §1
The target in experiment [17] is ETV1 (Homo sapiens, UniProt P50549 1-477). The conditions noted are these: protein: recombinant; tags: N-terminal GST; dsDNA, one strand shown. In a few lines: as §1
Chain of ETV1 (P50549 whole entry): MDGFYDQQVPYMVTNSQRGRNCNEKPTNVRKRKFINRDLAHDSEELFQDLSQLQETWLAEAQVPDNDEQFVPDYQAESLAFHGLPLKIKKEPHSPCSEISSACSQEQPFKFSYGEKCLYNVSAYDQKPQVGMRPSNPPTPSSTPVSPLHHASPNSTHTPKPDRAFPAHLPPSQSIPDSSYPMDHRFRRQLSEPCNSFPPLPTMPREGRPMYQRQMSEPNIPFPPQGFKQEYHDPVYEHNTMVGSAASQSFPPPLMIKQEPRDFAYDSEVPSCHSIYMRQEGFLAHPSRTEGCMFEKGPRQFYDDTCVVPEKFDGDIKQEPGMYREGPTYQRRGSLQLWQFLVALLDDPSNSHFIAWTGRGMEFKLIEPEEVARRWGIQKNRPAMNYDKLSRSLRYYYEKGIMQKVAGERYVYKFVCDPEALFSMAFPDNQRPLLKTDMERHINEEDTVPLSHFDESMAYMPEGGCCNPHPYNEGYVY

Chain of SPIB (Q01892 whole entry): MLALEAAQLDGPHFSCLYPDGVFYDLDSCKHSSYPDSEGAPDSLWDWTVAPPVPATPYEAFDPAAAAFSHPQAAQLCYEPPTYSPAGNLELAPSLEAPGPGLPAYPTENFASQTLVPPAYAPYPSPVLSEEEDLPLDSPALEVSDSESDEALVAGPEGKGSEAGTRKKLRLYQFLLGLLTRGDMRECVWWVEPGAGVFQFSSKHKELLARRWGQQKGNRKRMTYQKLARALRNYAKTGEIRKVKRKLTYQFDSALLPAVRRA
Chain of ELF1 (P32519 whole entry): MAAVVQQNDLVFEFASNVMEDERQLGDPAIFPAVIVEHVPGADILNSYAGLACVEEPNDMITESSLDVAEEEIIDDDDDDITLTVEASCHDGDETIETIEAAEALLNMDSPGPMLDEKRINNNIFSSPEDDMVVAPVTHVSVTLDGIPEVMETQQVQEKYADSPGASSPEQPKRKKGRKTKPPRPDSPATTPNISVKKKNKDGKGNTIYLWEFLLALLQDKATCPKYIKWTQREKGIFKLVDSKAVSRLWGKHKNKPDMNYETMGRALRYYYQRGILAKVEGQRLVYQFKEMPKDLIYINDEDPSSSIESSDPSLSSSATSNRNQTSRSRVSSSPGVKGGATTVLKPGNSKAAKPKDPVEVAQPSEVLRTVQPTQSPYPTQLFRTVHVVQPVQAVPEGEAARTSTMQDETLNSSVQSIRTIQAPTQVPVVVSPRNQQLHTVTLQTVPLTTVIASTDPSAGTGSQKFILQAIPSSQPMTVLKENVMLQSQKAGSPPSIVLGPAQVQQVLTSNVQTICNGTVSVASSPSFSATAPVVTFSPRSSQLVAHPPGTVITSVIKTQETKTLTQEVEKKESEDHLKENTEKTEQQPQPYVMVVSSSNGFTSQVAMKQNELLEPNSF
Chain of ETV5 (P41161 whole entry): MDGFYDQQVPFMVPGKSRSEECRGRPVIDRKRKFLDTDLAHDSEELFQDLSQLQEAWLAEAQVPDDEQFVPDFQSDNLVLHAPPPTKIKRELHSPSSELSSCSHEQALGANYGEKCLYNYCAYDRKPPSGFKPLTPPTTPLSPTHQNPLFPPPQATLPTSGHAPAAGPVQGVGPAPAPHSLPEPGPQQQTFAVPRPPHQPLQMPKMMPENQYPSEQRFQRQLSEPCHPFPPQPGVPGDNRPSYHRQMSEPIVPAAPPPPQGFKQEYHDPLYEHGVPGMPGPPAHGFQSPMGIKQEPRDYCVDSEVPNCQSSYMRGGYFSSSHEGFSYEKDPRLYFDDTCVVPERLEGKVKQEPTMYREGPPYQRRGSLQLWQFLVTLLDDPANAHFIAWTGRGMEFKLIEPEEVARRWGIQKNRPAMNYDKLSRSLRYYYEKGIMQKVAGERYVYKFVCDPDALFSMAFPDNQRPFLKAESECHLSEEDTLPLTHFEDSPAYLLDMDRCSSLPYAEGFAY
Chain of HSF1 (Q00613 whole entry): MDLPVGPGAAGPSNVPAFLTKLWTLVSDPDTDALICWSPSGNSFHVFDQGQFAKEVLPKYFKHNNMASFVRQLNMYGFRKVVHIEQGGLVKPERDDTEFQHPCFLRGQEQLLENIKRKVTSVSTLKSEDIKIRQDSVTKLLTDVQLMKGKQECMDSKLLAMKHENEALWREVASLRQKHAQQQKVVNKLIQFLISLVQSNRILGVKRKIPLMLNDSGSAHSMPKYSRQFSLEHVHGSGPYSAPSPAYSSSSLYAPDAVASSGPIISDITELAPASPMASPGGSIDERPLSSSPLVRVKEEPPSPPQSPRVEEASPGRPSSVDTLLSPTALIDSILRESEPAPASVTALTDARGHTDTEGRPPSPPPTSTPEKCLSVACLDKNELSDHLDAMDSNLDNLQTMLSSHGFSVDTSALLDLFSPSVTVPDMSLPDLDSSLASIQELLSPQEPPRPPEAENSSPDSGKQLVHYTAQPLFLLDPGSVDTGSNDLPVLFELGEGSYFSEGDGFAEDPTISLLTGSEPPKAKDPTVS
Chain of CRX (O43186 whole entry): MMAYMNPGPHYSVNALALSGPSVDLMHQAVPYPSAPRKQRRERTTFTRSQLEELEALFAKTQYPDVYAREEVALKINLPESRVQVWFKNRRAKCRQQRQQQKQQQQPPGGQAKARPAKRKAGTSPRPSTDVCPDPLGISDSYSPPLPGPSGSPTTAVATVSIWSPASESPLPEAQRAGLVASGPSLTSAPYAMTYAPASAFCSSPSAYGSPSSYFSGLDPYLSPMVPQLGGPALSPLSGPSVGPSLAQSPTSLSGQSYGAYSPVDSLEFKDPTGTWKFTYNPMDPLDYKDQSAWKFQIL
Chain of ELF4 (Q99607 whole entry): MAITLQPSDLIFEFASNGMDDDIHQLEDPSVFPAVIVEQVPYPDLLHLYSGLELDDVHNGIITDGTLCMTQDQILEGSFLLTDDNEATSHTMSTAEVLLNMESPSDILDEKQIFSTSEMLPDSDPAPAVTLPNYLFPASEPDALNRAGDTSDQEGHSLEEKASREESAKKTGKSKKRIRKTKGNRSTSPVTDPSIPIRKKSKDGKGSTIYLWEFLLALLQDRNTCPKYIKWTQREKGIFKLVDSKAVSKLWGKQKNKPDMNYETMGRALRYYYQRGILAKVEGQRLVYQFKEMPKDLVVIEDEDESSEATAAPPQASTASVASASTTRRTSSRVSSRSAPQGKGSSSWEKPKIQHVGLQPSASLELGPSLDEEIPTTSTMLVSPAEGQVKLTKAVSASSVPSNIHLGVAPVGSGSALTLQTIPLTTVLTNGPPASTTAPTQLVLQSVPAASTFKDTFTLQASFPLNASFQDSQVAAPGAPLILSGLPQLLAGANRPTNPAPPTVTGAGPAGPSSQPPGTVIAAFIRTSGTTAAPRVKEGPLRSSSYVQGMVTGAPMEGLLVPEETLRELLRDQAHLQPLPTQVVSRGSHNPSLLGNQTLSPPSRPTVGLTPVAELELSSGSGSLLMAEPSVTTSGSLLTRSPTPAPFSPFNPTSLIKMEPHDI

As to TGTGGA, the binding signal in experiment [1] is 1.08 fold enrichment (6-mer frequency, TF over GST control); in [2], 1.01 fold enrichment (6-mer frequency, TF over GST control); in [3], 1.06 fold enrichment (6-mer frequency, TF over GST control); in [4], 1.16 fold enrichment (6-mer frequency, TF over GST control); in experiment [5], 1.11 fold enrichment (6-mer frequency, TF over GST control); in [6] it was 1.09 fold enrichment (6-mer frequency, TF over GST control). For the same sequence, the binding signal in [7] is 1.1 fold enrichment (6-mer frequency, TF over GST control); in experiment [8], 1.04 fold enrichment (6-mer frequency, TF over GST control); in [9], 1.04 fold enrichment (6-mer frequency, TF over GST control); in [10], 1.13 fold enrichment (6-mer frequency, TF over GST control); in experiment [11] it was 1.11 fold enrichment (6-mer frequency, TF over GST control); in experiment [12], 1.06 fold enrichment (6-mer frequency, TF over GST control). Also, the binding signal is 1.15 fold enrichment (6-mer frequency, TF over GST control) in [13]; 1.13 fold enrichment (6-mer frequency, TF over GST control) in [14]; 1 fold enrichment (6-mer frequency, TF over GST control) in experiment [15]; 1.06 fold enrichment (6-mer frequency, TF over GST control) in [16]; 1.03 fold enrichment (6-mer frequency, TF over GST control) in experiment [17].
